Experimental findings from PubChem BioAssay AID1671202 (University of Kansas High Throughput Screening Laboratory, 2021) are described below.

Among all 190,000 compounds or so, about 6,900 (3.6%) were called active. The entries come from a sample that favours actives as a whole. Values without a mark were called inactive. Cut-off read from the data, not from the text of the source: active = inhibition above about 50%; inactive = the rest.

The target in the experiment is Huntingtin (Homo sapiens) (UniProt P42858). The experiment in a line: mutant huntingtin-calmodulin interaction inhibitors – biochemical, AlphaScreen, primary screen (AID 1671202).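 Note: 0% = both proteins with DMSO and 100% = one protein alone.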 As to conditions: AlphaScreen His-mHTT/GST-CaM binding, luminescence; at 15 µM, hits give high values. A general note: Bead proximity is the source of the signal in Alpha formats.
Sequence of Huntingtin (Homo sapiens) (P42858 whole entry, looked up, stated change not applied): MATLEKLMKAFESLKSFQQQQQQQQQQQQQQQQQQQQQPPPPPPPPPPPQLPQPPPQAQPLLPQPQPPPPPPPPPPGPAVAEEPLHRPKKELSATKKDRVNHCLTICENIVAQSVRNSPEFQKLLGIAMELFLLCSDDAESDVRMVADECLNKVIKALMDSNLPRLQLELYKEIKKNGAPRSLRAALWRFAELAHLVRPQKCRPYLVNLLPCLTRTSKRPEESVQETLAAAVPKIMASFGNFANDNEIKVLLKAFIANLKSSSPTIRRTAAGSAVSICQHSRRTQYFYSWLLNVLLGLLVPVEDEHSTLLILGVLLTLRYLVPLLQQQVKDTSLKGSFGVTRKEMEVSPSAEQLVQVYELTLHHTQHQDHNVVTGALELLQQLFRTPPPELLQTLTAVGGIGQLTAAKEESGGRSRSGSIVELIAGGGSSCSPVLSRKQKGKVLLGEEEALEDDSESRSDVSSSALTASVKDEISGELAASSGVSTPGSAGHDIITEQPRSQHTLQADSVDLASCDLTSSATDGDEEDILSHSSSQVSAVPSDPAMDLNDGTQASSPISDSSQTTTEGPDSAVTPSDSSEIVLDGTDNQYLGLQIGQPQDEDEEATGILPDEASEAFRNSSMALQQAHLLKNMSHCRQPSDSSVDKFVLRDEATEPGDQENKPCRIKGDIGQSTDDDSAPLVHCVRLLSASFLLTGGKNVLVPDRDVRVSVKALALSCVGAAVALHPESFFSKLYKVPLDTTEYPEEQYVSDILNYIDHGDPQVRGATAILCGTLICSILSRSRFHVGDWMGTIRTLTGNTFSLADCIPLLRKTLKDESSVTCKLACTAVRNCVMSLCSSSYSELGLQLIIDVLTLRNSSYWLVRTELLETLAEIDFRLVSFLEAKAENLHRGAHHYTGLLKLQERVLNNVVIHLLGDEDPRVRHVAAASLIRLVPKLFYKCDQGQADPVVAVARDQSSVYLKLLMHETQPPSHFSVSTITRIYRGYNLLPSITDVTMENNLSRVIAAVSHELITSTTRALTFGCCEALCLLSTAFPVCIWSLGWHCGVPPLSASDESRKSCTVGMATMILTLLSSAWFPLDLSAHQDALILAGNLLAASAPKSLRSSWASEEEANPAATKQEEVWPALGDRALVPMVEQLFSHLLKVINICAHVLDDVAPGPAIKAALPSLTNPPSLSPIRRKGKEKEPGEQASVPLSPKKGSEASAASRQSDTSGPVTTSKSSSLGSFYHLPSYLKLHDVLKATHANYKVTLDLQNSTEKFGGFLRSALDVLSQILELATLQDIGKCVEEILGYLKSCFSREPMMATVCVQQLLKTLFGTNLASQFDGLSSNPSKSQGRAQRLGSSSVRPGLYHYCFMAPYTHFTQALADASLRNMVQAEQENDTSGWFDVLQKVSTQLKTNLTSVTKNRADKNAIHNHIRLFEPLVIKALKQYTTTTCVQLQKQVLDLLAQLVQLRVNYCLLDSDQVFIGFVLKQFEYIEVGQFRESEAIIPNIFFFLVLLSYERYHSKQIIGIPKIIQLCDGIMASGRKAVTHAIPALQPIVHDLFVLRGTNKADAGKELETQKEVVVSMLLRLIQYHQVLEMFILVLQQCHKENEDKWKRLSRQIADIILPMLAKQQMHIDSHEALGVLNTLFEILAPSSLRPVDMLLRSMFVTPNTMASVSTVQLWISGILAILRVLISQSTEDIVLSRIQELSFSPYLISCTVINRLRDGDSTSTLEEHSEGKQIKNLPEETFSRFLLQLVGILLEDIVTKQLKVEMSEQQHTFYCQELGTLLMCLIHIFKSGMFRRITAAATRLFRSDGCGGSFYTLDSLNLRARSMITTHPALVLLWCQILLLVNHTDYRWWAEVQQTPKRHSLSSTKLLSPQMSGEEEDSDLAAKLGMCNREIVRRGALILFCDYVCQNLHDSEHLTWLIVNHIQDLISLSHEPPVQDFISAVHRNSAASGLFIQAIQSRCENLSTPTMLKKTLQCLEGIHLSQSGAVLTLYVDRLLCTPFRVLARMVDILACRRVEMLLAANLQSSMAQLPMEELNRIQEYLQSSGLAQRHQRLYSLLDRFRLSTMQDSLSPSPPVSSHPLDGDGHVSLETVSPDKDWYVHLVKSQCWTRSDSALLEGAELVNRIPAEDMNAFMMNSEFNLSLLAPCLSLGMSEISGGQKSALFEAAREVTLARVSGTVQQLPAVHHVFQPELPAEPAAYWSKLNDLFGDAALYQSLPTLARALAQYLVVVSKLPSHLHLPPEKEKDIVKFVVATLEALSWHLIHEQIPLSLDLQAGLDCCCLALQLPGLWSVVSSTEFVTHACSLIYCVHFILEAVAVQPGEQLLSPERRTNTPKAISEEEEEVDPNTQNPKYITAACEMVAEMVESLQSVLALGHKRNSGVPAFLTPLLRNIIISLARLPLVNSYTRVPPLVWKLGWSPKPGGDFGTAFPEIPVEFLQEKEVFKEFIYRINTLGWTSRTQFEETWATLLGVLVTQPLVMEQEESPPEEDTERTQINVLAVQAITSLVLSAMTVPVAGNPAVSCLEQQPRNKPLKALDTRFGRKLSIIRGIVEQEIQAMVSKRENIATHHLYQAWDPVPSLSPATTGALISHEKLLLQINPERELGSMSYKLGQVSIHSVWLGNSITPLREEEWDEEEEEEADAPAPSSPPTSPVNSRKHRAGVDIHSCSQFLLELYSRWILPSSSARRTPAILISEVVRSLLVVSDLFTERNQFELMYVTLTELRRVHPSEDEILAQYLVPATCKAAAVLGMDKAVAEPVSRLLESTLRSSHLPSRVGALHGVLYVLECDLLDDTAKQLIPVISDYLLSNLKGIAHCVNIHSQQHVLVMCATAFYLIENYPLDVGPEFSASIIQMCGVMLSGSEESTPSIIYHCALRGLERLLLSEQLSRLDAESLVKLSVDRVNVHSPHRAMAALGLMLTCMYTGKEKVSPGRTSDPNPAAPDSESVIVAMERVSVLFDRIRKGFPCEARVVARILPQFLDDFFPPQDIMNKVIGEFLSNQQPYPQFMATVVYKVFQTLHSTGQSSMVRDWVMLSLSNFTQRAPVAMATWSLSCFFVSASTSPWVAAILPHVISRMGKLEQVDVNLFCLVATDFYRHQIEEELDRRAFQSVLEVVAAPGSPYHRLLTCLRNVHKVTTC
Turning to `COc1ccc2c(c1)C(=O)C(C1(O)C(=O)Nc3ccccc31)CC2` (configuration not stated), the inhibition (usually the change of the read-out against control, counted positive when it falls) is 2.6%.

Take `COc1ccc(C2=NN(C(=O)CCC(=O)O)C(c3ccc(F)cc3)C2)cc1OC` (configuration not stated): the inhibition was -2.9%. On to `COc1ccc(NCc2ccc(OC)c(C)c2)cc1`, for which the inhibition was 52% (active).

For `CC1CCCC(Nc2ccc(N3C(=O)CCCC3=O)cc2[N+](=O)[O-])C1C` (configuration not stated), the inhibition was 48%. As to `CCN1CCN(c2ncc3c(n2)CCN(Cc2cc(OC)c(OC)cc2OC)C3)CC1`, the inhibition is 23.9%. In the case of `O=C(Cc1csc(NC(=O)c2ncccn2)n1)Nc1cccc2nsnc12`, the inhibition is 99.8% (active). For `CCOC(=O)CCC(=O)N1CCN(C2=NN=C(c3ccccc3)CS2)CC1`, the inhibition is 32.5%. With `COc1ccc(CCNC(=O)N2CC(c3nc(-c4ccccn4)no3)C2)cc1` the figure was -18.5%; with `O=C(Nc1cc(F)ccc1F)C(c1ccccc1)n1cccc1` (configuration not stated), 42.3%; with `Cc1nc2sccn2c1-c1csc(Nc2ncccn2)n1`, 3%. With `CN(C)c1ccc(C2Nc3ccccc3NC3=C2C(=O)CC(c2ccc(Cl)cc2)C3)cc1` (configuration not stated) the figure was 63% (active). For `CCCc1[nH]nc2c1C1(CCOCC1)C(C#N)=C(N)O2` the value was -0.61%. For `Cc1ccc(NC(=O)O[C@H]2CCC23CCCCC3)cc1`, the inhibition was -86.9%.

Turning to `Cc1ccc(CNC(=O)N2CCCC(C)(C(=O)NCc3ccccc3)C2)cc1` (configuration not stated), the inhibition was 0.08%.

In the case of `CC(C)(C)[C@H]1CCSC2=NCCC[C@]2(c2ccccc2)C1`, the inhibition was 7%. With `COc1ccccc1NC(=O)Cn1nnc(-c2ccccc2F)n1` the figure was -2.8%.

On to `CC1=C(C#N)C(=O)NC(=O)/C1=C\c1ccc(-c2ccc(Cl)c(C(=O)O)c2)o1`, for which the inhibition was 13%. In the case of `O=C(Nc1ccccc1)Oc1cccc2cccnc12`, the inhibition was 93.6% (active).

For the molecule `COc1cc(C(=O)N2CCC(Cc3ccccc3)CC2)c([N+](=O)[O-])cc1OC`, the inhibition was 54.1% (active). As for `COc1cccc(CN2CCN(C/C=C/c3ccccc3)CC2)c1OC`, the inhibition was 6.9%. Turning to `O=C1NC2(CCN(C(=O)c3ccccc3)CC2)Nc2cc(Cl)ccc21`, the inhibition was -7.3%. On to `O=C1Nc2ccccc2Oc2cc([N+](=O)[O-])cc(Oc3ccccc3Br)c21`, for which the inhibition was 32%. As to `CCC(=O)Oc1ccc2c(C)c(-c3ccccc3)c(=O)oc2c1`, the inhibition is -4.1%.

Regarding `CCOc1ccc(Br)c(/C=C2\C(=O)Nc3ccc(Br)cc32)c1`, the inhibition is 31%.

Regarding `NS(=O)(=O)c1ccc(C(=O)NCCOc2ccc(-c3ccccn3)nn2)cc1`, the inhibition is 100% (active). Turning to `CCC(=O)NCc1nc2c(n1CC)CN(S(=O)(=O)Cc1ccc(Cl)cc1)CC2`, the inhibition is 0.5%. Take `COc1ccc2oc(=O)c(-c3nnc(Nc4ccc(C)cc4)s3)cc2c1`: the inhibition was 3%. Consider `Cn1c(COc2ccc(Cl)cc2)nc2ccccc2c1=O`, for which the inhibition is 61.9% (active).

`Cc1cccc2[nH]c(S(=O)(=O)Cc3ccc(F)cc3Cl)nc12`: the inhibition is -2%. For `OC(COc1ccccc1Br)CN1CCN(Cc2ccccc2)CC1` (configuration not stated) the value was -4%. For the molecule `Cc1ccc(Cl)cc1NC(=O)N1CC=C(c2cn(C)c3ncccc23)CC1`, the inhibition was 19.5%. Regarding `COc1cccc(CC(=O)N2CCCC2c2cccc(F)c2)c1` (configuration not stated), the inhibition is 15%. Regarding `C(=C\c1ccccc1)/CN1CCN(CC2CCCCC2)CC1`, the inhibition is 3.7%. `Cc1ccc(C(C)C)cc1OCCN1CCCC1`: the inhibition was -3.2%. With `Cc1cc(C2CCCN2C(=O)c2ccn(C)n2)no1` (configuration not stated), the inhibition is -4.24%.

For `CC(C)=CCOc1ccc2cc(-c3ccccc3)c(=O)oc2c1`, the inhibition is -45.3%. For `CCOc1cccc(-c2cc(C(=O)NCCN3CCOCC3)c3ccccc3n2)c1` the value was 11.4%.
